Data as given in PubChem BioAssay AID1159506 (National Center for Advancing Translational Sciences (NCATS), 2015).
Whole data set: some 59,000 sequences, median the read-out near -0.00055, cut for the lowest 2% near -2. This is one part of a sample in which the lowest values are shown more often than they occur.

assay: Identification of proteins required for the processing of the EWS-FLI1 nascent transcript; conditions: TC32 Ewing sarcoma NR0B1-luc vs CMV-luc (EWS-FLI1 target promoter against control promoter), 48 h; screened at 20 nM (by protocol);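 note: robust z of luciferase light less the median z of siRNAs with the same seed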
Outline: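 Readout: OneGlo luminescence, 48 h post-transfection, TC32-NR0B1-luc vs TC32-CMV-luc in parallel. siRNA 20 nM final, RNAiMax lipid, 600 cells/well; z-score-MAD transformed, then seed-adjusted.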

Row | Sequence | seed-corrected z-score
1 | UUACUGAGGAAGUUUCUUU against CD99L2 | -0.781
2 | UCCUUUAACAACAAGUUGU against IL10 | -0.0724
3 | AUUGUUCCCAUAGAGUUCC against BCL2L1 | 3.29
4 | AUCACGUUUAUGUCCAUUG against BMPER | -0.464
5 | AUGGUCUUCACUCUUGUGC against CCR9 | -3.14
6 | UCCCUGGUAAAGUAUAGUC against EGFEM1P | -1.34
7 | AAAGUUGAACUCCUGAUGG against MYT1L-AS1 | 0.298
8 | AUUAACAUAAUCUUGAUCC against CCNL2 | -4.87
9 | UUUGCAUCCCUCGCACUUG against MT3 | 0.331
10 | AAUGUACUAUCUACUUGCC against ZNF507 | -0.378
11 | UCAUGUUCAACCCAAACUC against ANKMY1 | -4.15
12 | UCCUUGUAGAGCUUGAUGG against TOP3B | 1.26
13 | UUUGGGAAAGUAGCUAUCA against LINC01124 | -2.24
14 | UGAUCGAAAUGAUUUACAC against CD180 | -0.034
15 | UUACGUUCUUGAAAGGCGG against IARS | 1.47
16 | UCUGGUUUUAGUAUUCUUA against NBEAL1 | -0.389
17 | UCAUUGGAUUCCAAAAUCC against ADAM18 | 0.186
18 | AUAGAUUAACCAUGUUUCC against KCNN3 | -0.34
19 | AGAGUUCAAAUGUAUUGUC against KLHL21 | -1.34
20 | UUGGAGUUCAGGAUCCUCU against MYO19 | 0.563
21 | AAUUUGUUCACGUAAACUU against POU3F2 | 0.623
22 | UUAUCUAUCACCCAAGCAG against RTN4IP1 | -0.598

Row | Sequence | seed-corrected z-score
23 | UCACCGUUCCAUUCAAGUC against IKBKB | 0.0239
24 | UCCUUUACCGAUUUCAGUU against XRCC3 | -0.609
25 | UUUAUUAUGAUCUUCCGAG against PIP | 0.162
26 | UAUUUGGGUGGUUCAGUUG against NEK6 | -0.0182
27 | UGAUGUACAGCUGAGGACC against ELMO2 | -2.32
28 | AUAAGAACAACAAAUACAC against C2CD4A | 0.789
29 | UUUCUUCCUGUGCACGUCA against OXCT2 | -0.277
30 | UGAUCUUAUAGUAAUCAGG against BRD4 | -2.52
31 | UUAGGCUUAUUUCCCGCUC against BTN3A2 | -0.656
32 | UGUCGAUCUAGGUACUGAC against SART3 | -0.192
33 | AAAGAUUGAGGUGGUAUGC against YTHDF3 | -2.48
34 | UGCUUUCUCAGGGCAGCUC against ZFP42 | -0.0418
35 | CAAUACUCCAGCAUCAGGC against OPA3 | -2.35
36 | UUCAUUAGCACAUAAGCGG against HENMT1 | 0.665
37 | AAUAGAUUCAACAAGGGUG against BCL10 | 1.13
38 | UAUUGACCAAGAUCACAUG against FASTKD2 | 0.878
39 | UUUGGAGAACUCCCUGGGC against FLYWCH1 | -0.00776
40 | UCCCGUUCAAUCUCCCACC against RNF113B | -0.595
41 | AAAGAGGUACUCACAGGGC against LGR6 | -0.878
42 | UUUUCGCUACUUGAGUUGC against SLC35F5 | -1.12
43 | AAUCAUAACUGUCAUAUCC against DSPP | 0.304
44 | ACAACUAUGAUUUUAAGGC against ACSL1 | 0.252

Row | Sequence | seed-corrected z-score
45 | UUGGAGCACUGUAAAGGCC against ZFP14 | 0.456
46 | AUAGGUGUCCUUCAGGUCC against MYL5 | -0.00285
47 | AUCUUGUUCCGCAUGGUCU against AMOTL2 | 0.501
48 | AUGCGGUUCAGGAACUUGG against SBNO2 | -2.46
49 | AACAUCACCAAAUAGCUGG against LIMS1 | 0.191
50 | UUUUCUGCCUGAUCUAACU against MAP3K7CL | 0.11
51 | UUGUUCUAAAGUAUCCUCC against NDC80 | -2.14
52 | UCUCGUUAGUGAUUAAGUC against SULF1 | -0.403
53 | UAUAGGCACGCUGCUAUUC against DIRC2 | -2.73
54 | UUGCCUAUCUGGUUGAUGG against MATN1 | -0.472
55 | UCCUUAAUUUGAUAUUUGC against MAGEA8 | -0.105
56 | UGAGAUUUCUAUGUAACAC against SS18L2 | 0.356
57 | UCUGGAUCAAAGGGUGUUG against TMEM134 | -4.42
58 | UGUCUUUCAAACGUAGGCC against ZNF792 | -3.5
59 | AAAGUUGCGGAAGCUGAUG against LRP3 | -2.42
60 | UGUCUGUUUGUUGAAACUC against APOA5 | -0.451
61 | UAACUUACUGAGAAUCGGC against LCP2 | -1.05
62 | UAUUAGCACAGUGUAAGGC against PDE10A | -0.276
63 | UACAGCAUCGUCUUCUACC against TMEM246 | 0.565
64 | AAGGUGCACAAGUAAAGCC against LOC730100 | -2.05
65 | UUAGCAUUAAAACAGGUAG against GC | -0.347
66 | UUGAGUCUUAGCAAUGUGA against KIAA0895L | -0.000345

Row | Sequence | seed-corrected z-score
67 | UGUAUUUUAUGUCUCUCCC against PLAC8L1 | -0.115
68 | UAUCUUGUGGUGGUAGAGC against METTL23 | 0.782
69 | UGCCCAAAUAGAAUUCUGU against RPL35A | -0.216
70 | UCUCUAACUUCGACCCUCU against C19orf68 | 0.527
71 | UCGAUGUACACUUUGAGGC against B3GNT8 | 0.222
72 | UUCCAUGUAACCGUCGUUC against SHE | -0.285
73 | AUUCGUAUGGUUCAUGUCC against PRPF8 | -2.88
74 | UGAGUUUGAAGGUGAAUUC against TMEM207 | 0.374
75 | UUUUGUGCAUAGACCAUAG against DHRS12 | -0.542
76 | UACCCGGAAAAGUAAAUCC against ROBO2 | 0.288
77 | UGAUAAACCACAGCAACUC against TYMS | 1.01
78 | AUUUCUUUCAUAGUCACCG against RASL11B | -0.122
79 | AAACAGAAGAGGGAGUGGG against LINC01567 | -2.3
80 | UGUAUUACAAUAUUCCUUC against LACE1 | -0.00635
81 | UACCGAUUUGGUAAUAUCG against LY75 | -0.557
82 | AUUGUUAUAGAAGCGGUCU against SPA17 | -0.602
83 | UUCUGGAGCAGACCUGUCC against DKK4 | 0.057
84 | UAUGGGCCGUGGACUCUCA against TPSAB1 | -0.127
85 | AUUGGUAUCCUAACUAUUC against EFHD1 | 0.876
